The text below walks through data of paper PMC7862700, “An all-to-all approach to the identification of sequence-specific readers for epigenetic DNA modifications on cytosine”.

Holding throughout (assay): DAPPL (digital affinity profiling via proximity ligation, sequencing); 10 mM Tris-HCl pH 7.5, 50 mM NaCl, 1 mM DTT, 4% glycerol, room temperature, 30 min; GST-TFs on glutathione beads, 16-mer random dsDNA library, 0.1% formaldehyde crosslink after washing; high values mean tight binding
In assay [1] the target is T1, FEV (Homo sapiens, UniProt Q99581 1-238).
T1 sequence: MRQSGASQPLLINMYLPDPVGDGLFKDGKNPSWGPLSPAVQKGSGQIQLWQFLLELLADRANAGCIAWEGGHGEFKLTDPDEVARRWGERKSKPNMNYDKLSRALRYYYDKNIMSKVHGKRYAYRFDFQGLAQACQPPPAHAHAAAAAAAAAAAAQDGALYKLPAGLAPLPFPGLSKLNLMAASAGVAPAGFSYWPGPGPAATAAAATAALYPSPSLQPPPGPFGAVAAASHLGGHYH
Particulars: protein: recombinant; tags: N-terminal GST; dsDNA, one strand shown. The essentials:
(§1)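 Beads coated with glutathione captured GST-fused human transcription factors that had been expressed in yeast, and the factors were then given DNA barcodes and pooled with a tag-only sample. The pools were incubated with 200 nmole of a random double-stranded 16-mer DNA library in Tris/NaCl/DTT/glycerol buffer for 30 min at room temperature, washed, crosslinked with 0.1% formaldehyde and proximity-ligated with BsaI/T4 ligase at 37 °C for 1 h. PCR amplification and Illumina NextSeq500 sequencing came last. Binding signal is each hexamer's read frequency for a factor divided by its frequency for the tag-only sample.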

Assay [2] deals with ETV5 (Homo sapiens, UniProt P41161 1-510). Conditions: protein: recombinant; tags: N-terminal GST; dsDNA, one strand shown. The essentials: as §1
Assay [3] addresses HSF1 (Homo sapiens, UniProt Q00613 1-529). Conditions: protein: recombinant; tags: N-terminal GST; chain copies: 3; dsDNA, one strand shown. In a few lines: as §1
In assay [4] the target is T2, SPIC (Homo sapiens, UniProt Q8N5J4 1-248).
T2 sequence: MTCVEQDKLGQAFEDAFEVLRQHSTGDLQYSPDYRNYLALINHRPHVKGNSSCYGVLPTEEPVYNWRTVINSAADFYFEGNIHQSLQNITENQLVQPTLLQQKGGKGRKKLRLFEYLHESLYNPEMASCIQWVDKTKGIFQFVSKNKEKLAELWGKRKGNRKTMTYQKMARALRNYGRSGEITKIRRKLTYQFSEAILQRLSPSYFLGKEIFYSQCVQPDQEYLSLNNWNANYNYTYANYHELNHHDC
Conditions: protein: recombinant; tags: N-terminal GST; dsDNA, one strand shown. The essentials:
as §1

Assay [5] concerns the target ELF4 (Homo sapiens, UniProt Q99607 1-663). Particulars: protein: recombinant; tags: N-terminal GST; dsDNA, one strand shown. The essentials: as §1
Assay [6] concerns the target T3, ELK4 (Homo sapiens, UniProt P28324-2 1-405).
T3 sequence: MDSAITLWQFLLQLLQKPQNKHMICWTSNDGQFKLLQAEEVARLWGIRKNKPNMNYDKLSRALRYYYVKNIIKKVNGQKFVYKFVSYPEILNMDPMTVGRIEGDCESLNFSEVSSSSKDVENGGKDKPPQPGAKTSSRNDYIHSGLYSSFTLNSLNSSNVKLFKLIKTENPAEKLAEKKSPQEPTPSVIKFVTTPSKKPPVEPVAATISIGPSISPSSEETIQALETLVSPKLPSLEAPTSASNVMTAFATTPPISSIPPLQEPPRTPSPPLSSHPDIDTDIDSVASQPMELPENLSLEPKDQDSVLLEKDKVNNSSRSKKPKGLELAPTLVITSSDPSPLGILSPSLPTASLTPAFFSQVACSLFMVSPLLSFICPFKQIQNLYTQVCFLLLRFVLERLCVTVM
Conditions: protein: recombinant; tags: N-terminal GST; dsDNA, one strand shown. The essentials: as §1

Assay [7] has as its target T4, ETV2 (Homo sapiens, UniProt O00321 1-342).
T4 sequence: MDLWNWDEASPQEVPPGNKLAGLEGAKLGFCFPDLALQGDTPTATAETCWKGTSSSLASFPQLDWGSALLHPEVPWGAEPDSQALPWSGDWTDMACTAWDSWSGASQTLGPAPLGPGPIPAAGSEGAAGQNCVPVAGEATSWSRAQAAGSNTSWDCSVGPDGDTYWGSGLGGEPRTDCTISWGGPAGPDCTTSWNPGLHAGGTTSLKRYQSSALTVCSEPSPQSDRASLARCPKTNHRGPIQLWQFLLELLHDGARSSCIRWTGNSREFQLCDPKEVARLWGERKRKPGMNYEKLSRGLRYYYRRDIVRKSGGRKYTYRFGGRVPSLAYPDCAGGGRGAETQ
Conditions: protein: recombinant; tags: N-terminal GST; dsDNA, one strand shown. The essentials: as §1

Assay [8] has as its target T5, ELF3 (Homo sapiens, UniProt P78545 1-371).
T5 sequence: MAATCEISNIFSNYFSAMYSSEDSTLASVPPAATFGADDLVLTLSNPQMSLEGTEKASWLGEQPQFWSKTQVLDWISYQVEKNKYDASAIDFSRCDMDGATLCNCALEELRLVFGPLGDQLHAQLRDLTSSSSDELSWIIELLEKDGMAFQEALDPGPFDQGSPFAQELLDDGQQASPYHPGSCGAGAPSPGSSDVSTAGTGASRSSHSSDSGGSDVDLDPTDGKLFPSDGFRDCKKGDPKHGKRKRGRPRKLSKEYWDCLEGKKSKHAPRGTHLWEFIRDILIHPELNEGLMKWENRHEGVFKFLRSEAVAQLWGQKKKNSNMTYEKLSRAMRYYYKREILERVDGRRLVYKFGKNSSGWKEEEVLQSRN
Conditions: protein: recombinant; tags: N-terminal GST; dsDNA, one strand shown. The essentials: as §1

For assay [9], the target named is CRX (Homo sapiens, UniProt O43186 1-299). Conditions: protein: recombinant; tags: N-terminal GST; dsDNA, one strand shown. In a few lines:
as §1

Assay [10] addresses ETV1 (Homo sapiens, UniProt P50549 1-477). Conditions: protein: recombinant; tags: N-terminal GST; dsDNA, one strand shown. The essentials: as §1
Assay [11] deals with T6, ERF (Homo sapiens, UniProt P50548 1-548).
T6 sequence: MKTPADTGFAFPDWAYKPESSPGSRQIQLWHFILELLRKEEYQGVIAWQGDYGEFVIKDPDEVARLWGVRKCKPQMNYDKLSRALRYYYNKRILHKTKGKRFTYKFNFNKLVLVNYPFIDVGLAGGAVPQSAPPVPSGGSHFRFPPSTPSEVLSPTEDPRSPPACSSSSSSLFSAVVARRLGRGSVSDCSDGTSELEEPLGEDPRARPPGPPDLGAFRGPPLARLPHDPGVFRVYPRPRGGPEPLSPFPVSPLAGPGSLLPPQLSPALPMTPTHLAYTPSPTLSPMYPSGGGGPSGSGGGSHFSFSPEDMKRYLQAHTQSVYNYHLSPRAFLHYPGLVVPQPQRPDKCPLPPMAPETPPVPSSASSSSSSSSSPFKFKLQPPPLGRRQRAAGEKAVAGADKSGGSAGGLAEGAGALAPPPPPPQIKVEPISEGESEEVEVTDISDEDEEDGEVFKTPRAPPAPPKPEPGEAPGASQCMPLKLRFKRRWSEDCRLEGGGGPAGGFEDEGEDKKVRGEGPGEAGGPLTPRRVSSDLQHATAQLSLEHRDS
Particulars: protein: recombinant; tags: N-terminal GST; dsDNA, one strand shown. The essentials: as §1

For assay [12], the target named is T7, ETV3L (Homo sapiens, UniProt Q6ZN32 1-361).
T7 sequence: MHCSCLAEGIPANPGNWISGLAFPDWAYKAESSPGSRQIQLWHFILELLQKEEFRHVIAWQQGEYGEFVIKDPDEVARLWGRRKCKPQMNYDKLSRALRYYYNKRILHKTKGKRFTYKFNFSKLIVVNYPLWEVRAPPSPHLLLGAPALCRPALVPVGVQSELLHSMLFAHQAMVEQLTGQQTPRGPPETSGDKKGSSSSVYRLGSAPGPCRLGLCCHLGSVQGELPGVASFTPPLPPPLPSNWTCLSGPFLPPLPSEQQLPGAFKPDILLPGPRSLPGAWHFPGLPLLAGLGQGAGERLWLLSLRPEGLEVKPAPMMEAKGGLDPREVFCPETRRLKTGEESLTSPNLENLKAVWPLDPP
Conditions: protein: recombinant; tags: N-terminal GST; dsDNA, one strand shown. In a few lines: as §1

The target in assay [13] is T8, ETS2 (Homo sapiens, UniProt P15036 1-469).
T8 sequence: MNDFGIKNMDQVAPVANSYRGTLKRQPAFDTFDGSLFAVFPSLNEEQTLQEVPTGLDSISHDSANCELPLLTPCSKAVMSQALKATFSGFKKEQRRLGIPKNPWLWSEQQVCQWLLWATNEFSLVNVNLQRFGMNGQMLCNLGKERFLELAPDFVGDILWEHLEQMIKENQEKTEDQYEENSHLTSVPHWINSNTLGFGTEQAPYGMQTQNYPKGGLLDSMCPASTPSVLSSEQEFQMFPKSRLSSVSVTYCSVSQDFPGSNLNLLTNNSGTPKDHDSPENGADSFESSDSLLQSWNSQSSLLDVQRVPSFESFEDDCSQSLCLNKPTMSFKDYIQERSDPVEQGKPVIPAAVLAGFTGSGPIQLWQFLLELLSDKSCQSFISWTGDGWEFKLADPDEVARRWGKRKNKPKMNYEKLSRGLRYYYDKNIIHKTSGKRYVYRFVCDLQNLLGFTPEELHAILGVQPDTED
Particulars: protein: recombinant; tags: N-terminal GST; dsDNA, one strand shown. The essentials: as §1

Assay [14] addresses T9, SPDEF (Homo sapiens, UniProt O95238 1-335).
T9 sequence: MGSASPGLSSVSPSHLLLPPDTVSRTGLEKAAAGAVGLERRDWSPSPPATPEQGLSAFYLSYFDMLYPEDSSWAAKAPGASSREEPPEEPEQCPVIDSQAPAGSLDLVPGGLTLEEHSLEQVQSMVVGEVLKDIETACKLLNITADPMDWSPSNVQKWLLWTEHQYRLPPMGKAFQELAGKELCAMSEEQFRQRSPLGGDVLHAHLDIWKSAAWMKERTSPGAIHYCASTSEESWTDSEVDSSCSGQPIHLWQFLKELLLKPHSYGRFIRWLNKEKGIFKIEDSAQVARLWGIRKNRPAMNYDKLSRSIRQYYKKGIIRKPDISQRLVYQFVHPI
Particulars: protein: recombinant; tags: N-terminal GST; dsDNA, one strand shown. In a few lines:
as §1

Assay [15] has as its target T10, ETV7 (Homo sapiens, UniProt Q9Y603 1-341).
T10 sequence: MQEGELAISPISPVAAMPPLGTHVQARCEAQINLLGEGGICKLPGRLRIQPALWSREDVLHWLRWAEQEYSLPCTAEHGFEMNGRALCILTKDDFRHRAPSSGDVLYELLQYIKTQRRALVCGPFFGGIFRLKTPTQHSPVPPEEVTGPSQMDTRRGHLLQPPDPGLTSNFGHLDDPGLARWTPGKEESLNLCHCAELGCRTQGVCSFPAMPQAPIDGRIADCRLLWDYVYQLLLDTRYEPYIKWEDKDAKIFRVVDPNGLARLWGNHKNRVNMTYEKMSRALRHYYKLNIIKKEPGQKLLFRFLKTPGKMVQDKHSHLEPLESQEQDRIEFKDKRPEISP
Conditions: protein: recombinant; tags: N-terminal GST; dsDNA, one strand shown. The essentials:
as §1

The target in assay [16] is T11, ELF5 (Homo sapiens, UniProt Q9UKW6-2 1-255).
T11 sequence: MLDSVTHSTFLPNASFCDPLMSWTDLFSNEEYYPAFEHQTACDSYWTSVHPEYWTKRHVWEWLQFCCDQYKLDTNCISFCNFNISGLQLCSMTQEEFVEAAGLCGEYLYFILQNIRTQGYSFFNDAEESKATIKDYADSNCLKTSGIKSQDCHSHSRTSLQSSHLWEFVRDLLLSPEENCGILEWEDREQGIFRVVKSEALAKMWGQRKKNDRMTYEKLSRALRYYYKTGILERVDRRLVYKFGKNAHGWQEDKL
Conditions: protein: recombinant; tags: N-terminal GST; dsDNA, one strand shown. The essentials:
as §1

The target of assay [17] is T12, ETV3 (Homo sapiens, UniProt P41162-2 1-143).
T12 sequence: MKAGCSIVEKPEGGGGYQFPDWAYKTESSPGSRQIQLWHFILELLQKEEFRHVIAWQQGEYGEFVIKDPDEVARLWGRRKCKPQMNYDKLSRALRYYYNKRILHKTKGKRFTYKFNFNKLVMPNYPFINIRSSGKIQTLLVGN
Particulars: protein: recombinant; tags: N-terminal GST; dsDNA, one strand shown. The essentials: as §1

The target in assay [18] is ETV6 (Homo sapiens, UniProt P41212 1-452). Particulars: protein: recombinant; tags: N-terminal GST; dsDNA, one strand shown. In a few lines: as §1
Sequence of ETV6 (P41212 whole entry): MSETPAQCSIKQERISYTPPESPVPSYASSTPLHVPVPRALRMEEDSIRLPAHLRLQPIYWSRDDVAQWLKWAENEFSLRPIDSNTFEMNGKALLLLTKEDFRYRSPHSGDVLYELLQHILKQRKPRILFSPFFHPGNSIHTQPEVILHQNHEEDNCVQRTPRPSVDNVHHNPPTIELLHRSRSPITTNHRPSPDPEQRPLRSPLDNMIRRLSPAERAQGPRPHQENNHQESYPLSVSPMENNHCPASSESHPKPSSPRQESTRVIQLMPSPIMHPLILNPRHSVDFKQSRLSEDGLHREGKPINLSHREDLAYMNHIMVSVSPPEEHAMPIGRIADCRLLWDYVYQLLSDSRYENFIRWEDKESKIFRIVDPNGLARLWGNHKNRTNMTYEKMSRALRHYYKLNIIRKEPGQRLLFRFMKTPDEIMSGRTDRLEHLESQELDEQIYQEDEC

Sequence of ETV5 (P41161 whole entry): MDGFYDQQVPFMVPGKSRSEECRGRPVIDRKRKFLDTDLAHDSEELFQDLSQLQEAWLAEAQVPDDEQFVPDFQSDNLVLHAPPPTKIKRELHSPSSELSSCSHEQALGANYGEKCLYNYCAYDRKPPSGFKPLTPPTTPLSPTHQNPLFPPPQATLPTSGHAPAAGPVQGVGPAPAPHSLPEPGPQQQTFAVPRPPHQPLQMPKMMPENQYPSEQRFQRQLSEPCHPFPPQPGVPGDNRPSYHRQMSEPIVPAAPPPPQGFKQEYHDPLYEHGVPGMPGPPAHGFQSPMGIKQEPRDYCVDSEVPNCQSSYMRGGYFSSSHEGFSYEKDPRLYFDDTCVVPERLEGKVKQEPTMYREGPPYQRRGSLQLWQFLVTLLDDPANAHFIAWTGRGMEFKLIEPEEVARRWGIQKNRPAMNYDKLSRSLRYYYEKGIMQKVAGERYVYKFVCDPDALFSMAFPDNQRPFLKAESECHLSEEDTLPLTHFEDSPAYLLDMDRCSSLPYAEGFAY
Sequence of ELF4 (Q99607 whole entry): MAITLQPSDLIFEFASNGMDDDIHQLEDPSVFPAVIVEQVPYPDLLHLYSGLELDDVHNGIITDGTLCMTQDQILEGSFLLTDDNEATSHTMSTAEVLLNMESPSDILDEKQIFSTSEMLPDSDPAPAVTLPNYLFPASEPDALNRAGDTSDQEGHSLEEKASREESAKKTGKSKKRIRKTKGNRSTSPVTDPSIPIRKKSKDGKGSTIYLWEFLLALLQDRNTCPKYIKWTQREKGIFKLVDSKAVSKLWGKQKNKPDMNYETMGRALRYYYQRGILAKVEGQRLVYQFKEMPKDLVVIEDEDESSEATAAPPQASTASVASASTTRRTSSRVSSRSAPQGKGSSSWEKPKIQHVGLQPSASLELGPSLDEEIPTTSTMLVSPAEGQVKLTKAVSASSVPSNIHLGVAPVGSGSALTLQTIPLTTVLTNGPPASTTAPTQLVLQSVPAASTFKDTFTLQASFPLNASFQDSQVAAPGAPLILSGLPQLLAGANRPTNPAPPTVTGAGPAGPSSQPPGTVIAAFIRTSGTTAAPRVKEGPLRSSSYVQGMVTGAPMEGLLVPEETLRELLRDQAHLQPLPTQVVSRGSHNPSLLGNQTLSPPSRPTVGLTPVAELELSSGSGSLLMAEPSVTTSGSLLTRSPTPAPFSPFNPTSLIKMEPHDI
Sequence of CRX (O43186 whole entry): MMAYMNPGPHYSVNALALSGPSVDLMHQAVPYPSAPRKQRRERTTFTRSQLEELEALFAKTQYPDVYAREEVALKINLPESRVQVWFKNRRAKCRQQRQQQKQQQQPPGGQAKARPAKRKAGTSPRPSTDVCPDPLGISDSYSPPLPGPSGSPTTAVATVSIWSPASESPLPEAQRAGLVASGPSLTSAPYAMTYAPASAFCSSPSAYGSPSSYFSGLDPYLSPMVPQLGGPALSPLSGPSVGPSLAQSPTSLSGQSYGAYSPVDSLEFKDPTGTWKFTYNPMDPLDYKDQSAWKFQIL
Sequence of HSF1 (Q00613 whole entry): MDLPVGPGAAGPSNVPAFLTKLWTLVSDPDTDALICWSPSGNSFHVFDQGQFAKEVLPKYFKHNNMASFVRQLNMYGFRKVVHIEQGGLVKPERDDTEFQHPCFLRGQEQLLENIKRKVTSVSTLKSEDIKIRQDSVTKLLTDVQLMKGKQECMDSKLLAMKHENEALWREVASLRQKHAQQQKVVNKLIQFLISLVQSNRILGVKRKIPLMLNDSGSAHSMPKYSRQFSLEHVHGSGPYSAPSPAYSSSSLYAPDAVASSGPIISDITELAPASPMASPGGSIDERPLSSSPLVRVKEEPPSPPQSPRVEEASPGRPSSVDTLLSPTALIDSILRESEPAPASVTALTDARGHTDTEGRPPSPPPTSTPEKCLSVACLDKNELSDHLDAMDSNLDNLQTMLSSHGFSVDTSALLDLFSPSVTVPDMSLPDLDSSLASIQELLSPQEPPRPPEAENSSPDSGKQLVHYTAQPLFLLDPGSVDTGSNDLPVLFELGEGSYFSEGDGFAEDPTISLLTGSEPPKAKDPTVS
Sequence of ETV1 (P50549 whole entry): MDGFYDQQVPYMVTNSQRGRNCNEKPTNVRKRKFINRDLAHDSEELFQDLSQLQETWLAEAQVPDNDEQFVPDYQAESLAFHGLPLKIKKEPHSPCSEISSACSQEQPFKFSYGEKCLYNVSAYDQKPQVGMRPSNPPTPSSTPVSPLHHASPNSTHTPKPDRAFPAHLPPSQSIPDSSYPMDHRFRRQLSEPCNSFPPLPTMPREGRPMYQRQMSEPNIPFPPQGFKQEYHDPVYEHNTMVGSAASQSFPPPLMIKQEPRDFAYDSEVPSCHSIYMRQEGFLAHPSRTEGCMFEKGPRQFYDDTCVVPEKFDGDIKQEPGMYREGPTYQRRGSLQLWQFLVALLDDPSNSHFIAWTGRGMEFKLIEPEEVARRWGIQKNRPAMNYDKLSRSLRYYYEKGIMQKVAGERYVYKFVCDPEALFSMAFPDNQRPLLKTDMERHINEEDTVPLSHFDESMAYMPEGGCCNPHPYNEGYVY

Consider ATCTTA, for which the binding signal is 1.1 fold enrichment (6-mer frequency, TF over GST control) in assay [1]; 1.1 fold enrichment (6-mer frequency, TF over GST control) in assay [2]; 1.47 fold enrichment (6-mer frequency, TF over GST control) in assay [3]; 1.05 fold enrichment (6-mer frequency, TF over GST control) in assay [4]; 1.1 fold enrichment (6-mer frequency, TF over GST control) in assay [5]; 1.18 fold enrichment (6-mer frequency, TF over GST control) in [6]. For the same sequence, the binding signal in [7] is 1.12 fold enrichment (6-mer frequency, TF over GST control); in assay [8] it was 1.12 fold enrichment (6-mer frequency, TF over GST control); in [9] it was 2.11 fold enrichment (6-mer frequency, TF over GST control); in [10] it was 1.12 fold enrichment (6-mer frequency, TF over GST control); in [11], 1.1 fold enrichment (6-mer frequency, TF over GST control); in [12] it was 1.1 fold enrichment (6-mer frequency, TF over GST control). The binding signal in assay [13] was 1.12 fold enrichment (6-mer frequency, TF over GST control); in assay [14] it was 1.12 fold enrichment (6-mer frequency, TF over GST control); in assay [15], 1.18 fold enrichment (6-mer frequency, TF over GST control); in assay [16], 1.11 fold enrichment (6-mer frequency, TF over GST control); in assay [17], 1.04 fold enrichment (6-mer frequency, TF over GST control); in assay [18], 1.14 fold enrichment (6-mer frequency, TF over GST control).
